Laboratory results taken from PubChem BioAssay (NCI).
About 79,000 compounds went through this panel and 15% of them were active in at least one assay; those are over-represented in the sample as a whole. Values without a mark were called inactive. Calls of active or inactive are those of the source. Cut-off read from the data, not from the text of the source: active = growth inhibition above about 70%; inactive = the rest.

Assay: NCI Yeast Anticancer Drug Screen. Data for the cln2 rad14 strain (AID 165);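 note: 0% = growth equal to vehicle treated cultures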
Details: S. cerevisiae cln2 rad14 strain, at 5.0 µM (retest, dose inferred, filed as 0.5), hits give high values
Experimental: Growth inhibition of yeast strains with defined genetic alterations is measured as a screen for potential anti-cancer activity. Selected strains with alterations in DNA damage repair or cell cycle control were exposed to compounds and growth inhibition was measured relative to vehicle treated controls. The strain used in this assay is cln2 rad14

Row | Compound | growth inhibition [%]
1 | COc1ccc(Nc2ccc3ccccc3c2)cc1 | -4
2 | O=C(Cc1ccccc1)c1ccc(O)c(Cl)c1 | 12
3 | CC(C)NC(=O)N/C=C(\C#N)C(N)=O | 2

Same assay, conditions: S. cerevisiae cln2 rad14 strain, at 50.0 µM (retest, dose inferred, filed as 5.0), hits give high values

Row | Compound | growth inhibition
4 | COc1ccc(Nc2ccc3ccccc3c2)cc1 | -17%
5 | O=C(Cc1ccccc1)c1ccc(O)c(Cl)c1 | 96% (active)
6 | CC(C)NC(=O)N/C=C(\C#N)C(N)=O | 1%

Same assay, conditions: S. cerevisiae cln2 rad14 strain, hits give high values; at 50.0 µM unless noted

Row | Compound | growth inhibition [%]
7 | CCCCCCCSCC(=O)OCC | 7.2
8 | COC(=O)c1cc(C)n(C)c(=O)c1CN | -22.4
9 | O=C1OCCOCCOCCOCCOCCOC(=O)c2cccc1n2 | 18.1
10 | CC1SCc2nc3ccccc3n21 (stereo not given) | 12.1
11 | C=CCc1cc2c(C)cc(=O)oc2c(C)c1OC(C)=O | 13.1
12 | O=Nc1c(O)c2ccccc2[nH]c1=O | 24.9
13 | O=C1C=CC=C/C1=C1/SC(c2ccccc2)=C(O)N1c1ccccc1 | -17.3
14 | Cc1c2ccncc2c(C)c2c1[nH]c1ccc(O)cc12 | 23.6
15 | OCCNc1ncnc2c1ncn2C1OC(CO)C(O)C1O (stereo not given) | -23.9
16 | CNC(=O)C(C(=O)NC)c1ccccc1 | -18.5
17 | CCc1n[nH]c(=O)n1-n1c(C)ccc1C | 3.15
18 | CC(=O)C(C)(CC#N)C(CC=O)CCC#N (stereo not given) | -1.45
19 | NC(=O)c1ccc(-c2csc(=S)[nH]2)s1 | -13.1
20 | CCOC(=O)c1cc(C)ncc1N | 13.2
21 | O=S=Nc1c(Cl)cc(Cl)cc1Cl | -18.6
22 | N#CCCC1(CCC#N)CCCC(CCC#N)(CCC#N)C1=O | -51.5
23 | CC1(C)OC(=O)N=C1c1ccccc1Cl | -11.4

Row | Compound | growth inhibition [%]
24 | O=C1OC2C(O)C(CO)OC2n2c1cc(=O)[nH]c2=O (stereo not given) | -4.15
25 | CCCOC(=O)c1ccc([N+](=O)[O-])cc1 | 8.75
26 | NC(Cc1cc(Br)c(Oc2ccc(O)cc2)c(Br)c1)C(=O)O (stereo not given) | -0.55
27 | O=[n+]1c2c(n([O-])c3ccccc31)CCCCCCCCCC2 | -35.2
28 | CC(C)(C)NC(=O)CCCl | 5.6
29 | ClCc1ccccc1C(c1ccccc1)c1ccccc1 | -32.1
30 | CN(C)C(=O)NN1CCCCCC1 | -14.7
31 | CNCCc1cn(C2OC(CO)C(O)C(O)C2O)cn1 (stereo not given) | -40.9
32 | CO[C@H]1C[C@H](n2cc(C)c(=O)[nH]c2=O)O[C@@H]1CO | -10.7
33 | CC(=O)Nc1nnn(C)n1 | -39.5
34 | CCCCCCCCOC(=O)NC1c2ccccc2Oc2c(C)cccc21 (stereo not given) | -30.1
35 | COC(=O)N/N=C(/CCC(=O)Nc1ccc(C)c(C)c1)CC(=O)C(C)(C)C | 2
36 | CC1CCCN1CCOC(=O)C(c1ccccc1)C1CCCC1 (stereo not given) | -4.7
37 | Clc1ccc2c(c1)C(=P(c1ccccc1)(c1ccccc1)c1ccccc1)c1cc(Cl)cc(Cl)c1-2 | 50.6
38 | CCCCN1CCC(N)=NC1=O | 9.2
39 | O=C(c1ccccc1)c1ccc2c(Cl)ccc3c2c1CC3 | 12.8
40 | Cc1ccc2[nH]c(C(=O)O)cc2c1 | 10.3
